Here are results for seven sequences from publication PMC7862700, “An all-to-all approach to the identification of sequence-specific readers for epigenetic DNA modifications on cytosine”.

Common to all, as to assay: DAPPL (digital affinity profiling via proximity ligation, sequencing); 10 mM Tris-HCl pH 7.5, 50 mM NaCl, 1 mM DTT, 4% glycerol, room temperature, 30 min; GST-TFs on glutathione beads, 16-mer random dsDNA library, 0.1% formaldehyde crosslink after washing; high values mean tight binding
Common to all, as to conditions: protein: recombinant; tags: N-terminal GST; dsDNA, one strand shown

In one assay the target is T1, FLI1 (Homo sapiens, UniProt Q01543 1-452).
T1 sequence: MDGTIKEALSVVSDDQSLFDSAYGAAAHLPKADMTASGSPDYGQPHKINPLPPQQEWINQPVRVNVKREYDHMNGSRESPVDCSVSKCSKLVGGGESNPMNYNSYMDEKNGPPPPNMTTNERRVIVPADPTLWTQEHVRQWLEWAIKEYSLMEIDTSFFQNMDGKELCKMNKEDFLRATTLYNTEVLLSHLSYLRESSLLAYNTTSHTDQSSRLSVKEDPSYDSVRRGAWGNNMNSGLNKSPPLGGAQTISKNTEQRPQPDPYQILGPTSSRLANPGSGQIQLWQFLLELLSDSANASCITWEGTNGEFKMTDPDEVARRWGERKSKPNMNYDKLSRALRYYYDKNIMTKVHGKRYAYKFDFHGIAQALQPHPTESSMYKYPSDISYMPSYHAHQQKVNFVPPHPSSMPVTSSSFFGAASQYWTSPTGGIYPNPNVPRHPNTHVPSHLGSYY
The gist of the method:
(§1)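 A tag-only sample was pooled with DNA-barcoded human transcription factors that had been expressed in yeast as GST fusions and captured on glutathione beads. The pools were incubated for 30 min at room temperature with 200 nmole of a random double-stranded 16-mer DNA library in Tris/NaCl/DTT/glycerol buffer, then washed, crosslinked with 0.1% formaldehyde, proximity-ligated (BsaI/T4 ligase, 1 h, 37 °C), PCR-amplified and sequenced on an Illumina NextSeq500. Binding signal is each hexamer's read frequency for a factor divided by its frequency for the tag-only sample.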

The next assay addresses T2, ELK1 (Homo sapiens, UniProt P19419 1-428).
T2 sequence: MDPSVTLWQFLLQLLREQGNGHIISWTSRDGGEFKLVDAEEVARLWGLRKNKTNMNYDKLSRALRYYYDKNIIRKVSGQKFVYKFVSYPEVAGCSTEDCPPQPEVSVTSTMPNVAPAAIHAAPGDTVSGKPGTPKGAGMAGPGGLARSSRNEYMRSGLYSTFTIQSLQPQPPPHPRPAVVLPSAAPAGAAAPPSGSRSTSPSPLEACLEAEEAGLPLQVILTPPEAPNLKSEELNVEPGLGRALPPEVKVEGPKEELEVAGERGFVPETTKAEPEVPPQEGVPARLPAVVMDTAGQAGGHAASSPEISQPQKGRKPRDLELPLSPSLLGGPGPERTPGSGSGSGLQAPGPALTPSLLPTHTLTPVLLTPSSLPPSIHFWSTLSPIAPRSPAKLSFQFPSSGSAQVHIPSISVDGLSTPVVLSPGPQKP
The gist of the method: as §1

Another assay has as its target T3, GABPA (Homo sapiens, UniProt Q06546 1-454).
T3 sequence: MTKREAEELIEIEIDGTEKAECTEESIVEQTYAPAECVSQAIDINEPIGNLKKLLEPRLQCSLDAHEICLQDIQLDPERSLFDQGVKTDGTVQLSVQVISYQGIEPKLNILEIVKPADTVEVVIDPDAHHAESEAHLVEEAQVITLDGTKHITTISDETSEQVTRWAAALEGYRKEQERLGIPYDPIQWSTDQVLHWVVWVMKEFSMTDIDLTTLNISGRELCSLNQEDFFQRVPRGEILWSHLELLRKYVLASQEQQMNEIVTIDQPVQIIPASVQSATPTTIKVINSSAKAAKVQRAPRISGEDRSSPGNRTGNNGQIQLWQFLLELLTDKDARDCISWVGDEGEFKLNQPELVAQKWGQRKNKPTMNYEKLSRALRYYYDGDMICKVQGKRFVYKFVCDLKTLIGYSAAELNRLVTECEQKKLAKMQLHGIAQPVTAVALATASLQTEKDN
The gist of the method: as §1

The target in another assay is T4, ERG (Homo sapiens, UniProt P11308 1-479).
T4 sequence: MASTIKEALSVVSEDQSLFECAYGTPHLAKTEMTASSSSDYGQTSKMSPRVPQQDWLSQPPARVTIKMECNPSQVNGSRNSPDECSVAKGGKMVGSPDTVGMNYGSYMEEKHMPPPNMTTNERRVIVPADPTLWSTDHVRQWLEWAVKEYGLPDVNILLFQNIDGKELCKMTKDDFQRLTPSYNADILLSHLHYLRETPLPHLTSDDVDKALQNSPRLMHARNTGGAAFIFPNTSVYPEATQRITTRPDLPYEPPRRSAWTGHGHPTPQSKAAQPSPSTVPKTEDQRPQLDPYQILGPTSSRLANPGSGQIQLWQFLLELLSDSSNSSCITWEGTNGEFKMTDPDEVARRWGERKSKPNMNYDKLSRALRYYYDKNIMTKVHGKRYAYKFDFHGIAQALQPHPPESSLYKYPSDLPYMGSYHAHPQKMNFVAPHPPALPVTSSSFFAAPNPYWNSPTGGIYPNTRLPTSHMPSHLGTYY
The gist of the method: as §1

The target in a further assay is ELF1 (Homo sapiens, UniProt P32519 1-619). The gist of the method: as §1
Sequence of ELF1 (P32519 whole entry): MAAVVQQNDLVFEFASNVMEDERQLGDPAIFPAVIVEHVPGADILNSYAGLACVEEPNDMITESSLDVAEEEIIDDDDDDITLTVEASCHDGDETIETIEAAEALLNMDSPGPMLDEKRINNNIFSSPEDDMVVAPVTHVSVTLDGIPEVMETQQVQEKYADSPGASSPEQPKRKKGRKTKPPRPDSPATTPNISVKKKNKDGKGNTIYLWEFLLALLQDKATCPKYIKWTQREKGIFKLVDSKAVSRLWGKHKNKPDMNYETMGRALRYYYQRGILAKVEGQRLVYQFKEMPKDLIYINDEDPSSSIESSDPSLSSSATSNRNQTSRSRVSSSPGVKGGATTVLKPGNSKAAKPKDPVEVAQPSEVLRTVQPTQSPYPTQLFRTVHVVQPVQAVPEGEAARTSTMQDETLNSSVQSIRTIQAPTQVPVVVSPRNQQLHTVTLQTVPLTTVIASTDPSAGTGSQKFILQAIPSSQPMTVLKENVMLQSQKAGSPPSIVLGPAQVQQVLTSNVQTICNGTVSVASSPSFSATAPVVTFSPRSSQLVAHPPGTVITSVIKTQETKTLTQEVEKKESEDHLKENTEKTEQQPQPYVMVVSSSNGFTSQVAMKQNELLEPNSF
The next assay concerns the target T5, EHF (Homo sapiens, UniProt Q9NZC4 1-300).
T5 sequence: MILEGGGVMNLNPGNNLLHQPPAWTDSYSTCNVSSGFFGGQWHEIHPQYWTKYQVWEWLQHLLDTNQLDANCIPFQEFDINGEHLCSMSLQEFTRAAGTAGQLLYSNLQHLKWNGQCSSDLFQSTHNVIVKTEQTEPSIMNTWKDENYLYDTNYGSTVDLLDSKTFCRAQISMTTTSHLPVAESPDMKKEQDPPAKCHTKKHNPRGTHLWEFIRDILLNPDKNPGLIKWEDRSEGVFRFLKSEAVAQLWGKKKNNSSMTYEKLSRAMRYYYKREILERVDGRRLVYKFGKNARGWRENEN
The gist of the method:
as §1

The next assay concerns the target SPI1 (Homo sapiens, UniProt P17947 1-270). The gist of the method: as §1
Another assay deals with SPIB (Homo sapiens, UniProt Q01892 1-262). The gist of the method: as §1
Sequence of SPIB (Q01892 whole entry): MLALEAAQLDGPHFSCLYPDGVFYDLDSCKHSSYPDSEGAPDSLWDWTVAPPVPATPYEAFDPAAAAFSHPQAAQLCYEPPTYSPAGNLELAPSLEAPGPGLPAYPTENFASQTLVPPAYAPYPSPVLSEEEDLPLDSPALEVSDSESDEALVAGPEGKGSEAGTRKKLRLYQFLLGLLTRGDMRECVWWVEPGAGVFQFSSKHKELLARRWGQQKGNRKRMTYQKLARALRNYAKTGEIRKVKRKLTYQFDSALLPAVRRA
Another assay addresses T6, ELK3 (Homo sapiens, UniProt P41970 1-407).
T6 sequence: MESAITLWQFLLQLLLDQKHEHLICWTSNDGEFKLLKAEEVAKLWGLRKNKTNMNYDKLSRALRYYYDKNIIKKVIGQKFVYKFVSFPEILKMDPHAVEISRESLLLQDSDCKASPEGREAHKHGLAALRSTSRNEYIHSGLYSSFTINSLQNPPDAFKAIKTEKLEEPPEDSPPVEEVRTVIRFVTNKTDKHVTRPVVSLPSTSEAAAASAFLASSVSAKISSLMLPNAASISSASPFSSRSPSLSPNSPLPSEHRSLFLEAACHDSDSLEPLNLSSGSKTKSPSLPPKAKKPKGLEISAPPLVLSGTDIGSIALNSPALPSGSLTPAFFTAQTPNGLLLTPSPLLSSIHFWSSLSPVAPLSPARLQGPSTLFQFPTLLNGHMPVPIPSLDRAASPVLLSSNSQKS
The gist of the method: as §1

With AGGAAG, the binding signal in the assay with FLI1 was 1.24 fold enrichment (6-mer frequency, TF over GST control); with ELK1, 1.32 fold enrichment (6-mer frequency, TF over GST control); with GABPA it was 1.24 fold enrichment (6-mer frequency, TF over GST control); in the assay with ERG, 1.63 fold enrichment (6-mer frequency, TF over GST control); with ELF1, 1.23 fold enrichment (6-mer frequency, TF over GST control); in the assay with EHF, 1.57 fold enrichment (6-mer frequency, TF over GST control). Moreover, the binding signal with SPI1 is 2.12 fold enrichment (6-mer frequency, TF over GST control); in the assay with SPIB it was 1.44 fold enrichment (6-mer frequency, TF over GST control); with ELK3, 1.26 fold enrichment (6-mer frequency, TF over GST control).
Turning to GTTTTA, the binding signal in the assay with FLI1 was 1.17 fold enrichment (6-mer frequency, TF over GST control); in the assay with ELK1, 1.05 fold enrichment (6-mer frequency, TF over GST control); with GABPA, 1.14 fold enrichment (6-mer frequency, TF over GST control); with ERG, 1.07 fold enrichment (6-mer frequency, TF over GST control); in the assay with ELF1, 1.07 fold enrichment (6-mer frequency, TF over GST control); in the assay with EHF, 1.11 fold enrichment (6-mer frequency, TF over GST control). The binding signal in the assay with SPI1 was 1.12 fold enrichment (6-mer frequency, TF over GST control); in the assay with SPIB, 1.16 fold enrichment (6-mer frequency, TF over GST control); with ELK3, 1.08 fold enrichment (6-mer frequency, TF over GST control).
Regarding GTTTAT, the binding signal with FLI1 was 1.09 fold enrichment (6-mer frequency, TF over GST control); with ELK1, 1.02 fold enrichment (6-mer frequency, TF over GST control); with GABPA it was 1.08 fold enrichment (6-mer frequency, TF over GST control); in the assay with ERG, 1.05 fold enrichment (6-mer frequency, TF over GST control); with ELF1 it was 1.06 fold enrichment (6-mer frequency, TF over GST control); with EHF, 1.06 fold enrichment (6-mer frequency, TF over GST control). The binding signal was 1.07 fold enrichment (6-mer frequency, TF over GST control) with SPI1; 1.1 fold enrichment (6-mer frequency, TF over GST control) in the assay with SPIB; 1.12 fold enrichment (6-mer frequency, TF over GST control) in the assay with ELK3.
For the sequence AATTCA, the binding signal in the assay with FLI1 was 1.29 fold enrichment (6-mer frequency, TF over GST control); with ELK1, 1.23 fold enrichment (6-mer frequency, TF over GST control); in the assay with GABPA, 1.35 fold enrichment (6-mer frequency, TF over GST control); with ERG it was 1.33 fold enrichment (6-mer frequency, TF over GST control); in the assay with ELF1, 1.31 fold enrichment (6-mer frequency, TF over GST control); with EHF, 1.27 fold enrichment (6-mer frequency, TF over GST control). Besides, the binding signal is 1.29 fold enrichment (6-mer frequency, TF over GST control) with SPI1; 1.33 fold enrichment (6-mer frequency, TF over GST control) with SPIB; 1.47 fold enrichment (6-mer frequency, TF over GST control) with ELK3.
For the sequence CCATCC, the binding signal with FLI1 is 1.24 fold enrichment (6-mer frequency, TF over GST control); with ELK1, 1.28 fold enrichment (6-mer frequency, TF over GST control); in the assay with GABPA, 1.23 fold enrichment (6-mer frequency, TF over GST control); with ERG, 1.32 fold enrichment (6-mer frequency, TF over GST control); in the assay with ELF1, 1.27 fold enrichment (6-mer frequency, TF over GST control); with EHF, 1.27 fold enrichment (6-mer frequency, TF over GST control). Besides, the binding signal with SPI1 is 1.31 fold enrichment (6-mer frequency, TF over GST control); with SPIB, 1.3 fold enrichment (6-mer frequency, TF over GST control); with ELK3, 1.41 fold enrichment (6-mer frequency, TF over GST control).
As for GAATAT, the binding signal was 1.08 fold enrichment (6-mer frequency, TF over GST control) in the assay with FLI1; 1.08 fold enrichment (6-mer frequency, TF over GST control) with ELK1; 1.11 fold enrichment (6-mer frequency, TF over GST control) with GABPA; 1.04 fold enrichment (6-mer frequency, TF over GST control) with ERG; 1.12 fold enrichment (6-mer frequency, TF over GST control) with ELF1; 1.04 fold enrichment (6-mer frequency, TF over GST control) with EHF. Besides, the binding signal in the assay with SPI1 was 1.08 fold enrichment (6-mer frequency, TF over GST control); with SPIB, 1.01 fold enrichment (6-mer frequency, TF over GST control); in the assay with ELK3 it was 1.12 fold enrichment (6-mer frequency, TF over GST control).
Consider GAACTT, for which the binding signal with FLI1 is 1.68 fold enrichment (6-mer frequency, TF over GST control); with ELK1, 1.65 fold enrichment (6-mer frequency, TF over GST control); with GABPA, 1.62 fold enrichment (6-mer frequency, TF over GST control); with ERG, 1.58 fold enrichment (6-mer frequency, TF over GST control); with ELF1 it was 1.7 fold enrichment (6-mer frequency, TF over GST control); with EHF it was 1.59 fold enrichment (6-mer frequency, TF over GST control). Moreover, the binding signal with SPI1 is 1.74 fold enrichment (6-mer frequency, TF over GST control); in the assay with SPIB, 1.69 fold enrichment (6-mer frequency, TF over GST control); with ELK3 it was 1.7 fold enrichment (6-mer frequency, TF over GST control).
